{"source": "PubChem BioAssay (NCI)", "note": "“And” between values parts separate entries of the source, which are not always exact repeats. Identical values can stand only once. About 83,000 compounds went through this panel and 20% of them were active in at least one assay; those are over-represented in the sample as a whole.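 Step 1: grow cells in 96-well plates. Step 2: add test compound at a single concentration. Step 3: incubate 48 h. Step 4: record percent growth.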 Unmarked numbers belong to inactive results. The source made the active and inactive calls. The calls were made as follows: active = growth percent below 10; inactive = the rest.", "data": [{"test_system": "HL-60(TB) leukemia", "test": "NCI-60 one-dose screen, 48 h (100 = growth as untreated, 0 = no growth, -100 = all killed)", "conditions": "10 µM unless noted", "values": [{"smiles": "COc1cccc(-c2nc(Nc3ccc(S(N)(=O)=O)cc3)c3ccccc3n2)c1", "growth": "35%"}, {"smiles": "O=C(CSc1nc2ccccc2c(=O)n1-c1ccc(Cl)cc1)Nc1ccc(-c2nc3ccccc3[nH]2)cc1", "growth": "44.4%"}, {"smiles": "COC(=O)c1c(C(=O)OC)c2ccc3c4ccccc4ccc3n2c1C(=O)OC", "growth": "111%"}, {"smiles": "CN(C)CCCNC(=O)c1cc(NC(=O)c2cc(NC(=O)c3ccc(/C=C/c4ccccc4)cc3)cn2C)cn1C", "growth": "-37.7% (active)"}, {"smiles": "CCOC(=O)C1=C(N)N(c2ccccc2)C2=C(C(=O)CC(C)(C)C2)C1c1ccccc1Cl", "note": "(stereo unspecified)", "growth": "-23% (active)"}, {"smiles": "Cc1ccc(C(=O)Nc2ccc(-n3ccnc3)c(C(F)(F)F)c2)cc1C#Cc1cnc2cccnn12", "growth": "-19.6% (active)"}, {"smiles": "COc1ccc(CCN2C(=O)/C(=C/c3csc(C#N)n3)SC2=S)cc1OC", "growth": "-18% (active)"}, {"smiles": "COc1cc(CNC(=O)/C=C/c2ccc3c(c2)OCO3)ccc1OCc1cn(-c2cccc(C(F)(F)F)c2)nn1", "growth": "69.7%"}, {"smiles": "Cc1ccc(C(=O)Nc2cc(-n3ccnc3)cc(C(F)(F)F)c2)cc1-n1cc(-c2cnc3cccnn23)nn1", "growth": "50.5%"}, {"smiles": "N#Cc1ccc(/C=N/NC(=O)c2[nH]c3ccc(Br)cc3c2-c2ccccc2)o1", "growth": "-25.1% (active)"}, {"smiles": "C/C(=C\\CC/C=C(\\C)CC/C=C(\\C)CC[C@@H](O)C(C)(C)O)CC/C=C(\\C)CC[C@@H](O)C(C)(C)O", "growth": "-49.3% (active)"}, {"smiles": "N#C/C(=C/c1ccc([N+](=O)[O-])cc1)c1nnc(NC(=O)c2ccc(-n3c(=O)[nH]c4ccccc4c3=O)cc2)s1", "growth": "99.3%"}, {"smiles": "COc1ccc2c3nc4cc(C)c(C)cc4nc3n(CCN(C)C)c2c1", "growth": "-45.3% (active)"}, {"smiles": "COc1ccc(N(C)c2cc(C#N)nc3ccccc23)cc1/C=C/C(=O)NO", "growth": "-28.7% (active)"}, {"smiles": "COc1c(F)ccc(C(=O)Nc2ccc3nc(NC(=O)C4CCCN(S(=O)(=O)c5ccc(Br)c(F)c5)C4)sc3c2)c1F", "note": "(stereo unspecified)", "growth": "88.8%"}, {"smiles": "COc1ccc(-c2cc(C(=O)N=Nc3c(O)[nH]c4ccc(F)cc34)c3ccccc3n2)cc1", "growth": "51.6%"}, {"smiles": "CCOc1ccccc1[C@H]1C(C(=O)c2ccc(Cl)cc2)C2(N[C@@H]1c1ccccc1)C(=O)Nc1ccccc12", "note": "(stereo partly specified)", "growth": "-35.5% (active)"}, {"smiles": "COc1ccc(/C=C/c2nc3ccccc3c(=O)n2CC(=O)Nc2ccc(OC)cc2)cc1", "growth": "82%"}, {"smiles": "COc1ccc(C2=NN(c3ccccc3)C(c3ccc(OC)c(OCc4ccccc4)c3)C2)cc1OC", "note": "(stereo unspecified)", "growth": "100%"}, {"smiles": "CC(=O)c1c(N)c(C#N)cn1-c1ccc(Cl)cc1Cl", "growth": "102%"}, {"smiles": "CCN(CC)CCOc1ccc(Nc2ncc3cc(-c4ccc(O)c(C#N)c4)c(=O)n(C)c3n2)cc1", "growth": "87.6%"}, {"smiles": "NNc1ncnc2sc3c(c12)CCN(Cc1ccccc1)C3", "growth": "18.8%"}, {"smiles": "CN1CCN(C(=O)Oc2cc3c(c4ccccc24)[C@H](CCl)CN3C(=O)c2cc3cc(OCCCN4CCC4)ccc3[nH]2)[C@@H]2CSSC[C@H]21", "growth": "-25.8% (active)"}, {"smiles": "CS(=O)(=O)Nc1ccc(-c2ccc3c(c2)ncn3-c2ccc(NC(=O)Nc3ccc(Cl)c(C(F)(F)F)c3)cc2)cc1", "growth": "-42.4% (active)"}, {"smiles": "COc1ccc(S(=O)(=O)Nc2ccc(-c3ccc4c(c3)NC(=O)/C4=C\\c3ccc[nH]3)cc2)cc1OC", "growth": "76.8%"}, {"smiles": "COc1cc(C=O)ccc1Oc1nc(Nc2ccc(F)cc2)nc(N(C)C)n1", "growth": "65.2% and 70.8%"}]}]}
